How the values were obtained:
Test in all cases: PBM binding z-score (relative to random genomic background probes); higher = stronger binding; sequences stand for … in GC…GCGATTGACAGCGTAGAATGAAGG
[1] = test system: FXR:RXRa (NR concentration 270 nM, RXRa partner concentration 90 nM)
How it was run: (§1)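 Binding buffer was PBS pH 7.4 with 2% milk, 0.02% Triton X-100, 1 mM DTT, 0.2 mg/mL BSA and 0.4 mg/ml salmon testes DNA. In it, ligand-free nuclear receptor dimers were incubated 1 h on custom Agilent 4×180K protein-binding microarrays carrying double-stranded probes. Antibodies against each partner (one per run) detected binding, and z-scores were calculated against random background probes after regression normalization of scanned fluorescence.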

[2] = test system: LXRa:RXRa (NR concentration 270 nM, RXRa partner concentration 90 nM)
How it was run: as §1

[3] = test system: LXRa homodimer (NR concentration 270 nM)
How it was run: as §1

[4] = test system: LXRb:RXRa (NR concentration 270 nM, RXRa partner concentration 90 nM)
How it was run: as §1

[5] = test system: LXRb homodimer (NR concentration 270 nM)
How it was run: as §1

[6] = test system: PPARa:RXRa (NR concentration 270 nM, RXRa partner concentration 90 nM)
How it was run: as §1

[7] = test system: PPARg:RXRa (NR concentration 180 nM, RXRa partner concentration 90 nM)
How it was run: as §1

[8] = test system: PPARg:RXRa 270nM:90nM, anti-RXR (NR concentration 270 nM, RXRa partner concentration 90 nM)
How it was run: as §1

[9] = test system: PPARg:RXRa 30nM:10nM, anti-RXR (NR concentration 30 nM, RXRa partner concentration 10 nM)
How it was run: as §1

[10] = test system: PPARg:RXRa 90nM:30nM, anti-RXR (NR concentration 90 nM, RXRa partner concentration 30 nM)
How it was run: as §1

[11] = test system: PPARg:RXRa DBDmut IVT, anti-RXR (DBD mutation: RXRa K156A/R161A, NR concentration 270 nM, RXRa partner concentration 90 nM)
How it was run: as §1

[12] = test system: PPARg:RXRa IVT, anti-PPARg (NR concentration 270 nM, RXRa partner concentration 90 nM)
How it was run: as §1

[13] = test system: PPARg DBDmut:RXRa IVT, anti-PPARg (DBD mutation: PPARg1 K132A/R137A, NR concentration 270 nM, RXRa partner concentration 90 nM)
How it was run: as §1

[14] = test system: PPARg DBDmut IVT, anti-PPARg (DBD mutation: PPARg1 K132A/R137A, NR concentration 270 nM)
How it was run: as §1

[15] = test system: PPARg homodimer (NR concentration 180 nM)
How it was run: as §1

[16] = test system: PXR:RXRa (NR concentration 270 nM, RXRa partner concentration 90 nM)
How it was run: as §1

[17] = test system: PXR homodimer (NR concentration 270 nM)
How it was run: as §1

[18] = test system: RARa:RXR (NR concentration 270 nM, RXRa partner concentration 90 nM)
How it was run: as §1

[19] = test system: RARa homodimer (NR concentration 270 nM)
How it was run: as §1

[20] = test system: RARb:RXRa (NR concentration 270 nM, RXRa partner concentration 90 nM)
How it was run: as §1

Sequence | PBM binding z-score [1] | PBM binding z-score [2] | PBM binding z-score [3] | PBM binding z-score [4] | PBM binding z-score [5] | PBM binding z-score [6] | PBM binding z-score [7] | PBM binding z-score [8] | PBM binding z-score [9] | PBM binding z-score [10] | PBM binding z-score [11] | PBM binding z-score [12] | PBM binding z-score [13] | PBM binding z-score [14] | PBM binding z-score [15] | PBM binding z-score [16] | PBM binding z-score [17] | PBM binding z-score [18] | PBM binding z-score [19] | PBM binding z-score [20]
TAGCCTAGGTCATGCGGGCCTGTATAGTGTCGGC | 3.73 | 3.24 | 0.135 | 1.6 | -0.428 | 3.27 | 1.91 | 2.39 | 0.161 | 1.45 | 1.65 | 2.76 | -0.075 | -0.309 | 0.586 | 1.27 | -0.864 | 2.14 | -0.78 | 3.55
TCTCGTAGATCAAGCAGGTTAAGAAAGCCTGAGT | -0.462 | -0.196 | -0.257 | -0.0905 | -1.19 | 0.4 | -0.54 | 0.861 | 2.47 | 1.83 | 1.63 | -0.598 | -0.611 | -0.106 | -0.511 | 0.225 | -0.267 | 0.111 | -0.712 | -0.255
ACTATTAGTTGACTTAGGCCAACCGATACGACGC | 0.313 | 0.281 | 0.278 | 0.209 | 1.1 | 0.0554 | 1.05 | 0.478 | 0.505 | 0.622 | 0.581 | 0.623 | 1.41 | 1.22 | 1.1 | 0.168 | 0.397 | 0.152 | 0.685 | 0.896
CCTAGCAGGCCAGGGTCTCTCAAGCATTTCGCTT | -0.78 | -0.742 | -0.767 | -0.956 | -1.15 | -0.63 | -0.954 | -0.991 | -1.16 | -1.4 | -0.0358 | -0.785 | -1.73 | -1.57 | -0.714 | -0.908 | -0.933 | -0.825 | -1.17 | -0.0781
CAGCGTAGGTCAGGGCCAGTATAGGAGGAACGTT | 1.79 | 1.23 | -0.344 | 0.759 | -1.03 | 2.46 | 0.896 | 0.918 | -0.272 | 0.0961 | 0.838 | 1.03 | -0.58 | -1.66 | 0.304 | 0.605 | -0.644 | 1.04 | 0.00652 | 3.43
ACTATTAGTTGACTTAGGGCATCCGATACGACGC | -0.0291 | 0.0994 | 0.216 | -0.154 | 0.3 | -0.203 | 0.827 | 0.149 | 0.353 | 0.396 | 0.311 | 0.614 | 1.03 | 0.574 | 0.0693 | 0.114 | 0.228 | 0.0202 | 0.624 | 0.643
CCTTACCGGTCACTCCAGGTTATAGCATCGGAGT | 2.6 | 6.15 | 4.71 | 2.67 | 1.65 | 1.3 | 0.603 | 0.901 | 0.0814 | 0.653 | 1.13 | 1.44 | -0.00194 | -0.042 | 1.6 | 1.94 | 1.24 | 1.37 | 1.2 | 2.9
CGTCCAAGGTCAAAGGTCGGTGAAGAGATGACGG | 7.72 | 5.78 | 1.27 | 5.08 | 0.738 | 7.01 | 9.09 | 7.29 | 6.65 | 7.6 | 3.9 | 5.09 | 0.166 | -0.0129 | 2.61 | 5.91 | 0.774 | 7.5 | 0.478 | 5.68
CGTCCAAGGTCATAGGAGGTCAGCGAAGACAGAT | 7.87 | 7.84 | 5.46 | 6.23 | 1.15 | 6.44 | 6.36 | 5.99 | 2.57 | 4.9 | 3.34 | 4.77 | 0.336 | -0.611 | 4.47 | 7.04 | 3.83 | 6.41 | 2.5 | 5.66
CGTCCAAGGTCATAGAAGGTCAGTGAAGACAGAT | 7.45 | 7.22 | 4.12 | 5.81 | 0.783 | 5.53 | 5.05 | 5.64 | 2.37 | 4.36 | 3.2 | 4.17 | 0.653 | 0.867 | 2.94 | 6.39 | 3.15 | 5.72 | 1.77 | 5.41
AGAATGAGGTTATACGTAGATCAGTGAAGAAAGT | 1.96 | 1.82 | 0.00702 | 1.51 | 0.326 | 2.96 | 1.92 | 2.13 | 0.914 | 1.38 | 3.57 | 2.11 | 1.37 | 1.44 | 0.559 | 1.15 | 0.463 | 1.56 | 0.81 | 1.39
CCTAGCGGGCCAATCTGGGTCACTCAAGGCTTGA | 0.251 | 0.915 | -0.728 | 0.534 | -1.32 | 2.88 | 1.65 | 1.99 | -0.227 | 1.17 | 3.83 | 4.82 | -0.426 | -0.554 | 0.532 | 0.83 | -0.579 | 1.49 | -0.347 | 1.45
CCTTACGGGTCACTGACAGGTTATGGCATTTGGA | 5.56 | 4.1 | 0.253 | 3.08 | -0.323 | 5.03 | 4.2 | 4.62 | 1.67 | 3.02 | 3.42 | 3.8 | 0.363 | -0.311 | 3.61 | 3.77 | -0.0581 | 4.95 | 1.29 | 4.04
TCGACTAGGTTACCAATGGGGCATTCAGCTTTCT | 0.55 | 1.5 | -0.443 | 1.49 | -0.537 | 1.37 | 0.614 | 1.78 | 2.68 | 2.06 | 4.11 | 2.87 | 0.333 | 0.263 | 0.845 | 0.199 | -0.246 | 0.659 | -0.05 | 1.18

From the supplement of paper PMC6555819
